Source: PubChem BioAssay (NCI)
Values joined by “and” are separate entries in the source; they are usually repeats but may differ in a detail not shown here. Equal values may be shown once. About 83,000 compounds went through this panel and 20% of them were active in at least one assay; those are over-represented in the sample as a whole.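 A percent growth of 40 corresponds to 60% growth inhibition; 0 means no net growth; -100 means all cells died. Active threshold: below 10.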 Active and inactive are the calls of the source.

Assays:
Assay in all cases: NCI-60 one-dose screen, 48 h (100 = growth as untreated, 0 = no growth, -100 = all killed)
Settings in all cases: 10 µM unless noted
SR leukemia = system: SR leukemia
RPMI-8226 leukemia = system: RPMI-8226 leukemia
OVCAR-8 ovarian = system: OVCAR-8 ovarian
OVCAR-5 ovarian = system: OVCAR-5 ovarian
OVCAR-4 ovarian = system: OVCAR-4 ovarian
SK-OV-3 ovarian = system: SK-OV-3 ovarian
IGROV1 ovarian = system: IGROV1 ovarian
OVCAR-3 ovarian = system: OVCAR-3 ovarian
HS 578T breast = system: HS 578T breast
NCI/ADR-RES ovarian = system: NCI/ADR-RES ovarian

Measured: growth

CN1CCN(c2ccc3c4c(cccc24)C(=O)N(c2cccc(-c4nn(-c5ccccc5)cc4-c4nc5ccccc5s4)c2)C3=O)CC1
inactive: RPMI-8226 leukemia 43.1% | OVCAR-8 ovarian 94.6% | OVCAR-5 ovarian 122% | OVCAR-4 ovarian 103% | SK-OV-3 ovarian 135% | IGROV1 ovarian 93.8% | OVCAR-3 ovarian 118% | HS 578T breast 91.7% | NCI/ADR-RES ovarian 95.2%
active: SR leukemia -25%

Cc1ccc(S(=O)(=O)Nc2ccc(-c3ccc4c(c3)NC(=O)/C4=C\c3ccc[nH]3)cc2)cc1
active: SR leukemia -3.97%
inactive: RPMI-8226 leukemia 63.6% | OVCAR-8 ovarian 86.7% | OVCAR-5 ovarian 90.8% | OVCAR-4 ovarian 83.3% | SK-OV-3 ovarian 108% | IGROV1 ovarian 93.5% | OVCAR-3 ovarian 125% | HS 578T breast 92.2% | NCI/ADR-RES ovarian 89%

Cc1nc(Nc2ccccn2)sc1C1=NNC(c2ccccc2F)C1 (stereo not given)
inactive: SR leukemia 12.4% | RPMI-8226 leukemia 30.4% | OVCAR-8 ovarian 68% | OVCAR-5 ovarian 82.8% | OVCAR-4 ovarian 74.8% | SK-OV-3 ovarian 98.3% | IGROV1 ovarian 64.2% | OVCAR-3 ovarian 24.8% | HS 578T breast 87.6% | NCI/ADR-RES ovarian 20.9%

COC(=O)c1cc(C(=O)C(C)(C)C)n2c3ccccc3c3ccccc3c12
inactive: SR leukemia 69.7% | RPMI-8226 leukemia 70.2% | OVCAR-8 ovarian 98.6% | OVCAR-5 ovarian 98.6% | OVCAR-4 ovarian 85.9% | SK-OV-3 ovarian 109% | IGROV1 ovarian 86.2% | OVCAR-3 ovarian 110% | HS 578T breast 99.3% | NCI/ADR-RES ovarian 89.3%

CC(C)(C)c1cc(-c2cc(-c3ccccc3)[nH]c(=O)c2C#N)cc(C(C)(C)C)c1
inactive: SR leukemia 43.4% | RPMI-8226 leukemia 66.9% | OVCAR-5 ovarian 45.9% | SK-OV-3 ovarian 43.7% | IGROV1 ovarian 35.1% | OVCAR-3 ovarian 27.1% | NCI/ADR-RES ovarian 25.9%
active: OVCAR-8 ovarian 7.14% | OVCAR-4 ovarian 5.22% | HS 578T breast -3.49%

O=C1/C(=C/c2cnc(-c3ccccc3)s2)SC(=S)N1Cc1ccc2c(c1)OCO2
inactive: SR leukemia 67.5% | RPMI-8226 leukemia 110% | OVCAR-8 ovarian 67.6% | OVCAR-5 ovarian 99.4% | OVCAR-4 ovarian 77.5% | SK-OV-3 ovarian 35.6% | IGROV1 ovarian 64.2% | OVCAR-3 ovarian 97.6% | HS 578T breast 31.5% | NCI/ADR-RES ovarian 77.2%

CCOc1ccccc1[C@H]1C(C(=O)c2ccc(Cl)cc2)C2(N[C@@H]1c1ccccc1)C(=O)Nc1ccc(Cl)cc12 (stereo not given in full)
inactive: RPMI-8226 leukemia 21.1% | OVCAR-8 ovarian 45% | OVCAR-5 ovarian 46.2% | OVCAR-4 ovarian 22.5% | SK-OV-3 ovarian 42.8% | IGROV1 ovarian 22.2% | OVCAR-3 ovarian 27% | HS 578T breast 49% | NCI/ADR-RES ovarian 12.6%
active: SR leukemia -28.3%

N#Cc1cc(-c2ccc3ncnc(N4CCc5cc(F)c(Cl)cc54)c3c2)cnc1N
active: SR leukemia -25.7% | IGROV1 ovarian -16.2% | HS 578T breast -7.07%
inactive: RPMI-8226 leukemia 28.2% | OVCAR-8 ovarian 44.3% | OVCAR-5 ovarian 55.2% | OVCAR-4 ovarian 29.5% | SK-OV-3 ovarian 64.3% | OVCAR-3 ovarian 16.6% | NCI/ADR-RES ovarian 47.2%

N#Cc1c(-c2ccc(F)cc2)nc(SCc2ccccc2)nc1N1CCNCC1
active: SR leukemia -10.3% | RPMI-8226 leukemia -58% | OVCAR-8 ovarian -77.5% | OVCAR-5 ovarian -96.3% | OVCAR-4 ovarian -75% | SK-OV-3 ovarian -67.9% | IGROV1 ovarian -95.6% | OVCAR-3 ovarian -61.3% | HS 578T breast -45.6% | NCI/ADR-RES ovarian -51.1%

COc1ccc2[nH]c(O)c(N=Nc3nc(-c4ccc(Br)cc4)cs3)c2c1
inactive: SR leukemia 19.3% | RPMI-8226 leukemia 16.3% | OVCAR-5 ovarian 31.4% | IGROV1 ovarian 30.6% | HS 578T breast 29.3%
active: OVCAR-8 ovarian -23.7% | OVCAR-4 ovarian -69.6% | SK-OV-3 ovarian -35.3% | OVCAR-3 ovarian -71.3% | NCI/ADR-RES ovarian -24.6%

CCCCCCCCc1ccc(C(=O)Nc2ccc(C)c(OP(=O)(O)O)c2)cc1
inactive: SR leukemia 81.9% | RPMI-8226 leukemia 50.6% | OVCAR-8 ovarian 100% | OVCAR-5 ovarian 120% | OVCAR-4 ovarian 88.9% | SK-OV-3 ovarian 115% | IGROV1 ovarian 110% | OVCAR-3 ovarian 96.2% | HS 578T breast 91.6% | NCI/ADR-RES ovarian 97.5%

c1ccc(CSc2nnc(-c3ccc4nc(-c5ccccc5)[nH]c4c3)o2)cc1
active: OVCAR-8 ovarian -23.2% | OVCAR-4 ovarian -43.7% | HS 578T breast -1.88% | NCI/ADR-RES ovarian -40.3%
inactive: SR leukemia 63.6% | RPMI-8226 leukemia 36.7% | OVCAR-5 ovarian 75.3% | SK-OV-3 ovarian 87% | IGROV1 ovarian 63.6% | OVCAR-3 ovarian 27.4%

N#CCc1nnc(NC(=O)c2ccc(-n3c(=O)[nH]c4ccccc4c3=O)cc2)s1
inactive: SR leukemia 93.4% | RPMI-8226 leukemia 111% | OVCAR-8 ovarian 100% | OVCAR-5 ovarian 96.7% | OVCAR-4 ovarian 106% | SK-OV-3 ovarian 106% | IGROV1 ovarian 105% | OVCAR-3 ovarian 104% | HS 578T breast 87.9% | NCI/ADR-RES ovarian 104%

C=CCSc1nnc(-c2ccc(-c3nc4ccccc4[nH]3)cc2)o1
inactive: SR leukemia 81% | RPMI-8226 leukemia 34.9% | OVCAR-8 ovarian 55.9% | OVCAR-5 ovarian 105% | OVCAR-4 ovarian 46.1% | SK-OV-3 ovarian 96.1% | IGROV1 ovarian 101% | OVCAR-3 ovarian 91.5% | HS 578T breast 79% | NCI/ADR-RES ovarian 61.1%

CCCCNc1ccc2c3c(cccc13)C(=O)N(c1cccc(-c3nn(-c4ccccc4)cc3-c3nc4ccccc4s3)c1)C2=O
inactive: SR leukemia 95.5% | RPMI-8226 leukemia 95.3% | OVCAR-8 ovarian 107% | OVCAR-5 ovarian 104% | OVCAR-4 ovarian 101% | SK-OV-3 ovarian 126% | IGROV1 ovarian 98.4% | OVCAR-3 ovarian 111% | HS 578T breast 110% | NCI/ADR-RES ovarian 98%

CC(C)(C)c1ccc(OCc2nc3ccccc3n2-c2cccc(N)c2)cc1
inactive: SR leukemia 26.3% and 92.3% | RPMI-8226 leukemia 48.3% and 110% | OVCAR-8 ovarian 72.3% and 110% | OVCAR-5 ovarian 85.7% and 111% | OVCAR-4 ovarian 49.6% and 105% | SK-OV-3 ovarian 103% and 107% | IGROV1 ovarian 65.7% and 108% | OVCAR-3 ovarian 53.1% and 128% | HS 578T breast 53.9% and 96.3% | NCI/ADR-RES ovarian 50.2% and 101%

COc1cc(CNC(=O)C[C@H](C)CCC=C(C)C)ccc1OCc1cn(-c2cccc(C(F)(F)F)c2)nn1
inactive: SR leukemia 41.5% | RPMI-8226 leukemia 89.8% | OVCAR-8 ovarian 28.1% | OVCAR-5 ovarian 97.5% | OVCAR-4 ovarian 45.1% | SK-OV-3 ovarian 89% | IGROV1 ovarian 102% | OVCAR-3 ovarian 103% | HS 578T breast 94.3% | NCI/ADR-RES ovarian 44%

Fc1ccccc1CNc1nc(SCCN2CCOCC2)nc2c1cnn2CC(Cl)c1ccc(Br)cc1 (stereo not given)
inactive: OVCAR-8 ovarian 43.8% | OVCAR-5 ovarian 71.3% | OVCAR-4 ovarian 45% | SK-OV-3 ovarian 58.3% | IGROV1 ovarian 73.7% | OVCAR-3 ovarian 66.7% | HS 578T breast 17% | NCI/ADR-RES ovarian 33.5%
active: SR leukemia -3.85% | RPMI-8226 leukemia -6.83%

O=C1C=CC(=CC=C2N(Cc3ccc4ccccc4c3)c3ccccc3N2Cc2ccc3ccccc3c2)C=C1
active: SR leukemia 3.48% | RPMI-8226 leukemia -5.25% and -13.4%
7.62% (active) and 29.5% (inactive): IGROV1 ovarian
24.2% (inactive) and -1.46% (active): OVCAR-3 ovarian
inactive: OVCAR-8 ovarian 20.2% and 24.9% | OVCAR-5 ovarian 36.6% and 47.2% | OVCAR-4 ovarian 37.9% and 27.6% | SK-OV-3 ovarian 13.4% and 46.4% | HS 578T breast 52.3% and 32.6% | NCI/ADR-RES ovarian 104% and 102%

O=C(c1ccc(Cl)cc1)C1[C@H](c2ccccc2Cl)[C@@H](c2ccccc2)NC12C(=O)Nc1ccc(Cl)cc12 (stereo not given in full)
active: SR leukemia -52.8% | RPMI-8226 leukemia 2.23% | OVCAR-8 ovarian -76.4% | OVCAR-5 ovarian -53.8% | OVCAR-4 ovarian -14.4% | SK-OV-3 ovarian 1.4% | IGROV1 ovarian -42.5% | OVCAR-3 ovarian -28.9% | HS 578T breast -40.4% | NCI/ADR-RES ovarian -82.7%

Cc1ccc(-c2cc(C(=O)N=Nc3c(O)[nH]c4ccc(F)cc34)c3ccccc3n2)cc1
inactive: SR leukemia 56.8% | RPMI-8226 leukemia 103% | OVCAR-8 ovarian 16.8% | OVCAR-5 ovarian 70% | SK-OV-3 ovarian 94.3% | IGROV1 ovarian 52.9% | OVCAR-3 ovarian 95.3% | HS 578T breast 32.1%
active: OVCAR-4 ovarian 1.07% | NCI/ADR-RES ovarian 3.61%

COc1ccc(NC(=O)Cn2c(/C=C/c3cccc(Br)c3)nc3ccccc3c2=O)cc1
active: OVCAR-4 ovarian -45.7% | HS 578T breast -0.494%
inactive: SR leukemia 78.3% | RPMI-8226 leukemia 42.5% | OVCAR-8 ovarian 14.4% | OVCAR-5 ovarian 47.6% | SK-OV-3 ovarian 36.4% | IGROV1 ovarian 49.8% | OVCAR-3 ovarian 36.3% | NCI/ADR-RES ovarian 31.2%
